High-throughput results (PubChem)
This is a sample that favours compounds with a hit; in the whole collection about 1.3% have one here.
3CLpro inhibitor: SARS-CoV 3CLpro protease inhibitors, primary screen, biochemical, quenched FRET; Replicase polyprotein 1ab (Severe acute respiratory syndrome coronavirus), P0C6X7; recombinant SARS-CoV 3CLpro, quenched FRET peptide cleavage; inhibition, % at 6 µM; 0.14% of 290,000 active; AID 1706, 2009; in the data active = inhibition above about 12%
Sa ugtP lethal: growth inhibition of ugtP-null S. aureus, primary screen, RN4220 ugtP deletion, OD600; AID 1259309, 2017; 0.54% of 330,000 active; 16 h; growth inhibition, % (concentration not given with the values); in the data active = growth inhibition above about 68%;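 also: plate controls were untreated wells for no effect and antibiotic for full effect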
MazF activator: activators of E. coli MazEF toxin-antitoxin RNase, primary screen, biochemical, fluorescence, uHTS | Endoribonuclease toxin MazF (Escherichia coli (strain K12)), P0AE70 | activation, % at 20 µM | AID 504720, 2011 | 0.32% of 350,000 active | FAM/BHQ RNA-DNA oligo cleavage fluorescence, 5 h; in the data active = activation above about 50%
Target sequence (P0AE70 whole entry, looked up): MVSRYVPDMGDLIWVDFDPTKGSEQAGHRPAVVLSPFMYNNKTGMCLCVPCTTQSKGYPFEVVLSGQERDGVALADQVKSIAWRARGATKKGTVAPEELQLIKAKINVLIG
RN4220 kill: growth inhibition of S. aureus RN4220, primary screen, OD600; 16 h; inhibition, % (concentration not given with the values); 0.33% of 330,000 active; AID 1259311, 2017; in the data active = inhibition above about 85%;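 also: plate controls were untreated cells for no effect and reference antibiotic for full effect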
Mtb betalactam: beta-lactam sensitization of Mtb H37Rv, H37Rv | M. tuberculosis H37Rv growth with meropenem, percent inhibition | inhibition, % at 25 µM | 0.27% of 330,000 active; call rule not given here;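 also: growth measured after seven days incubation then overnight dye step; 0% = bacteria only wells and 100% = bacteria with antibiotic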
CCHF vOTU inh-1: CCHFV vOTU protease inhibitors, primary screen, biochemical, Pep-AMC substrate, fluorescence. inhibition, % at 11.5 µM. 0.55% of 370,000 active. AID 651958, 2012; also: 0% = vehicle wells with enzyme and 100% = no enzyme wells
CCHF vOTU inh-2: CCHFV vOTU protease inhibitors, confirmation, biochemical, Pep-AMC substrate, fluorescence. shares compounds with CCHF vOTU inh-1. Recombinant CCHFV vOTU. inhibition, % at 11.5 µM. 17% of 1,900 active
An asterisk follows results filed as active; x = no result given. Rule as the data show it, unless noted: active = inhibition above about 30%; inactive = the rest.

SMILES	3CLpro inhibitor	Sa ugtP lethal	MazF activator	RN4220 kill	Mtb betalactam	CCHF vOTU inh-1	CCHF vOTU inh-2
Cc1ccc(NC=C(C#N)c2ccsc2)cc1C	x	0.6	x	7.9	x	x	x
Cc1[nH]n(-c2ccccc2)c(=O)c1C=NO	x	10.2	x	7.2	x	x	x
CC1=C(C(=O)O)N2C(=O)C(NC(=O)c3c(F)cccc3F)C2SC1 (configuration not stated)	x	5.8	-1.3	5.9	x	-3.1	x
CC(C)CS(=O)(=O)C1=NN2C(=N)/C(=C\c3ccc(OC(=O)c4ccco4)cc3)C(=O)N=C2S1	9.5	x	-7.6	x	97.7	37.1*	5.0
CC1=C(C(=O)N2CCOCC2)CC(CC(=O)NCCCCc2ccccc2)C(=O)N1Cc1ccc(C(C)(C)C)cc1 (configuration not stated)	x	x	14.5	x	x	32.1*	1.3
CC(C)C[C@H]1CN([C@@H](Cc2ccc(O)cc2)CN2CCCC2CN2C(=S)NC[C@@H]2Cc2ccccc2)C(=S)N1CC1CCCCC1 (some centres not stated)	x	x	x	x	x	29.8*	-9.2
O=C(NCC(=O)N1CCN(Cc2ccccc2)CC1)c1ccc(Cl)cc1	-4.3	5.5	-5.2	1.6	4.2	-5.8	x
Nc1nnnn1CC(=O)NN=C/C=C/c1ccccc1	x	4.2	x	4.4	x	x	x
CC(C)CCCCCCCCc1cccc(O)c1C(=O)O	x	x	x	x	x	42.9*	25.2
O=C(NCc1ccccc1F)c1ccc(S(=O)(=O)Nc2cccc(C(F)(F)F)c2)cc1	1.3	-16.1	-4.0	5.6	3.5	20.0	x
CC1=C(C(=O)N(C(C)C)C(C)C)CC(CC(=O)NCc2cccc3ccccc23)C(=O)N1Cc1ccc(C(C)(C)C)cc1 (configuration not stated)	x	x	x	x	x	32.8*	14.6
CC(=NNC(=O)C1CC1)c1ccc(C(C)(C)C)cc1	x	15.0	x	1.7	x	x	x
O=C1c2ccccc2C(=O)c2c1cccc2N1CCCC1	-1.1	15.7	1.5	11.6	25.0	74.9*	-5.3
CC(=O)N(C)c1ccc(OCC(O)Cn2c3ccc(Cl)cc3c3cc(Cl)ccc32)cc1 (configuration not stated)	-2.0	15.3	-3.9	27.7	7.6	31.2*	-4.1
COc1ccc(NC2=C(NCCO)C(=O)c3ccccc3C2=O)cc1	1.6	0.9	7.6	16.1	4.5	87.5*	57.0*
CCCCn1c(O)c(C(CC)=Nc2ccc(OC)cc2OC)c(=O)[nH]c1=O	1.7	5.2	6.3	-2.7	-11.9	4.4	x
CC1CCN(C(=O)c2ccc3c(c2NCCO)C(=O)c2ccccc2C3=O)CC1	1.4	-8.3	5.6	7.7	6.8	24.2	x
O=C(O)CCC(=NNC(=O)c1ccc(F)cc1)c1ccc(Br)cc1	x	1.0	x	-0.2	x	x	x
O=C(N/N=C\c1ccc([N+](=O)[O-])o1)c1cncc(Br)c1	3.4	x	-9.2	x	99.9	49.6*	8.5
COc1cc(/C=C2\SC(=S)N(NC(=O)c3ccccc3O)C2=O)ccc1O	3.5	0.2	-66.7	20.6	0.4	6.9	x
O=C(NN=Cc1cc([N+](=O)[O-])ccc1O)c1ccc(COc2ccc3c(c2)CCC3)o1	x	8.8	x	36.9	x	x	x
CCOC(=O)C1=C(C)OC2(O)c3ccccc3C(=O)C12O (configuration not stated)	0.9	11.4	8.2	0.4	-6.6	102.8*	19.5
CC(C)C[C@@H](CN1CCC[C@@H]1CN1C(=S)NC[C@@H]1Cc1ccc(O)cc1)N1C[C@H](Cc2ccc(O)cc2)N(CCc2ccccc2)C1=S	x	x	x	x	x	29.7*	-22.4
COc1cccc(/C=N/Nc2nnc(C)n2N)c1O	-6.9	x	-2.1	x	2.7	88.5*	-7.5
Cc1cc(Br)cn2c(Cc3ccccc3C(F)(F)F)c(-c3ccco3)nc12	x	x	x	x	x	30.2*	10.8
SMILES	3CLpro inhibitor	Sa ugtP lethal	MazF activator	RN4220 kill	Mtb betalactam	CCHF vOTU inh-1	CCHF vOTU inh-2
O=C(CCCNS(=O)(=O)c1ccc(Cl)c(Cl)c1)NCCc1ccccn1	-0.5	3.2	10.5	6.1	-12.4	-1.3	x
COc1ccc(C=C2SC(=S)N(CCCC(=O)Nc3ccc(C(=O)O)c(O)c3)C2=O)cc1OC	x	x	x	x	x	22.4	x
Cc1cc(C)c(C)c(OCC(=O)NCC2CCCO2)c1 (configuration not stated)	-0.4	2.2	-2.3	2.8	-13.1	33.1*	-13.7
O=C1C=CC(=O)c2c(O)c(CO)c(CO)c(O)c21	x	x	-359.7	x	x	77.7*	69.3*
CC[n+]1c(-c2ccccc2)c2cc(N)ccc2c2ccc(N)cc21	x	x	-55.0	x	x	91.0*	89.8*
CC1=C(C(=O)N(C)C)CC(CC(=O)NC(c2ccccc2)c2ccccc2)C(=O)N1Cc1ccc(F)cc1 (configuration not stated)	x	x	-0.7	x	x	34.4*	-14.6
COc1cc(C(O)c2nc(-c3ccc4ccccc4c3)cs2)ccc1F (configuration not stated)	x	x	x	x	x	25.1	x
COc1ccc(C(O)c2nc(-c3ccccc3C)cs2)cc1 (configuration not stated)	x	x	x	x	x	34.2*	4.2
CCCCC1CC1C(NC(=O)c1ccco1)c1ccc(C(=O)OC)cc1 (configuration not stated)	x	4.1	x	18.0	x	x	x
CCC(=O)N(C1=C(NC(C)C)C(=O)c2ccccc2C1=O)C(C)C	-2.8	8.3	3.7	30.5	-1.7	47.3*	31.0*
COC(=O)C1=C(C)N(Cc2ccc(C(F)(F)F)cc2)C(=NCc2ccc(OC)cc2)NC1c1ccccc1 (configuration not stated)	x	x	x	x	x	30.2*	-0.8
COc1ccc(-n2nnnc2SCC(=O)c2cccc(OC)c2)cc1	-5.3	-1.6	2.0	14.0	8.3	30.8*	-13.4
CC1NC(=O)c2cc([N+](=O)[O-])cc(F)c2NCCCC(C(N)=O)NC(=O)C(CC(N)=O)NC1=O (configuration not stated)	x	3.4	x	5.1	x	x	x
CC(=NNC(=O)c1nnn(-c2nonc2N)c1-c1ccc2c(c1)OCO2)c1ccc(C)cc1	x	9.2	x	2.1	x	x	x
O=C(/C=C\Nc1ccc2c(c1)OCO2)c1cccs1	-3.1	4.1	0.0	6.7	-8.0	11.9	x
ON=C(c1ccc(Cl)cc1)C1CC1c1ccccc1 (configuration not stated)	x	10.8	x	3.1	x	x	x
CC(C)(C)c1cc(NC(=O)COC(=O)c2ccc(O)cc2O)n(-c2ccccc2)n1	x	-4.0	7.6	2.5	8.0	9.8	x
